Mdm2 MdmX PPI – inhibitors of human Mdm2/MdmX interaction. O15151+Q00987. SaOS-2 split-luciferase Mdm2/MdmX complementation, luminescence. inhibition, % at 8 µM. 330,000 compounds, 3% hits. AID 485346;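 active means inhibition of at least 50% at 8 µM in the primary screen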
MPTP inh – permeability transition pore inhibition; isolated mouse mitochondria, Ca2+ swelling absorbance, 30 min; inhibition, % at 10 µM; 360,000 compounds, 1.4% hits;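 active means inhibition of 50% or more, scaled per plate between neutral and stimulator controls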
CSC inhib – blocks cancer stem cells | inhibition, % at 7.5 µM | 300,000 compounds, 1.1% hits | cancer stem cell-like cells viability, luminescence; in the data active means inhibition above about 75%; tested in HMLE shEcad cells
Gli-Sufu block – Gli-Sufu pathway antagonism | Sufu-KO-LIGHT fibroblasts, Gli luciferase reporter luminescence | inhibition, % at 5 µM | 340,000 compounds, 0.74% hits | AID 588413;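 active means inhibition above about 55%, limit read from the data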
Beta apoptosis – blocks beta cell apoptosis. INS-1E cytokine-induced death, ATP luminescence, 48 h; percent of positive-control rescue, neutral wells zero. protection from apoptosis, % (test concentration not listed). 300,000 compounds, 0.8% hits. AID 435005;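 active means Every replicate reaches about 75%, or at least half do and their mean reaches it too, limit read from the data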;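 further: higher means more ATP so stronger rescue from cytokine killing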
GRIN3A LBD mod – modulates the human NR3A ligand-binding domain. NR3A LBD differential scanning fluorimetry, Tm shift; 0% = protein alone, 100% = glycine-bound protein. Tm shift relative to glycine control, % at 25 µM. 340,000 compounds, 2.5% hits;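 active means melting temperature shift of at least 10% of the positive control shift, at one fixed dose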
Large screens that a line does not name were inactive. Most compounds without a hit are left out; they make up all but 6.6% or so of the library.

Cc1ccc(NC(=O)COC(=O)COc2ccc(Cl)cc2)c([N+](=O)[O-])c1	none
CC(C)CN(CCNC(=O)c1cn(C)c2ccc(S(=O)(=O)N3CCCC3)cc2c1=O)CC(C)C	GRIN3A LBD mod 25.6
COc1cc(CN2CCCC(C(=O)c3ccccc3SC)C2)cc(OC)c1 (stereo unspecified)	none
Fc1ccc(OCCOCCN2CCCC2)cc1	none
COc1ccccc1Nc1nc(NCCCCO)nc(N2CCCC2)n1	none
NS(=O)(=O)c1ccc(CCNC(=O)CN2CCCCCC2)cc1	none (no result: CSC inhib)
CC1CCCC(NC(=O)COC(=O)c2ccccc2Sc2ccccc2C#N)C1C (stereo unspecified)	GRIN3A LBD mod 16.0 (no result: CSC inhib)
CC(CCc1ccccc1)NC(=O)COc1ccc(S(=O)(=O)N2CCOCC2)cc1[N+](=O)[O-] (stereo unspecified)	GRIN3A LBD mod 13
Cc1nn(-c2nc3ccccc3s2)c(N)c1Sc1ccc(F)cc1	GRIN3A LBD mod 15
COc1c(F)c(F)c(C(=O)Nc2ccc(-c3nc4ccccc4[nH]3)cc2)c(F)c1F	GRIN3A LBD mod 13
O=C(NCC1COc2ccccc2O1)c1cccc(S(=O)(=O)NCc2ccccc2)c1 (stereo unspecified)	Beta apoptosis 105
COc1cc(C=NO)nc(-c2ccccn2)c1	Gli-Sufu block 87 (no result: Mdm2 MdmX PPI, CSC inhib, Beta apoptosis)
COc1ccc(OC)c(N(CC(=O)NCCSCc2ccco2)S(=O)(=O)c2ccc(OC)c(OC)c2)c1	none
COc1ccc(C(=O)Nc2ccc(Nc3ccccc3)cc2)cc1Br	GRIN3A LBD mod 24
O=C(Oc1cccc2cccnc12)c1cccc(N2C(=O)C3C4CCC(C4)C3C2=O)c1 (stereo unspecified)	Beta apoptosis 79 (no result: MPTP inh)
CCOc1cc(N2CCOCC2)c(OCC)cc1NC(=O)COC(=O)C1CCCN1S(=O)(=O)c1ccccc1F (stereo unspecified)	GRIN3A LBD mod 26
Cc1ccc(NC(=O)CN(C)C(=O)c2sc3cc(Cl)ccc3c2Cl)cc1	none
Cc1ccc(C(=O)NCCN2CCC(n3c(=O)[nH]c4ccccc43)CC2)cc1F	none (no result: Mdm2 MdmX PPI, CSC inhib, Gli-Sufu block, Beta apoptosis, GRIN3A LBD mod)
Cc1nc(Nc2ccccc2)sc1C(=O)Nc1ccccc1	GRIN3A LBD mod 38
O=C(NN=Cc1c(O)ccc2ccccc12)c1ccncc1	Gli-Sufu block 87 (no result: Mdm2 MdmX PPI, CSC inhib, Beta apoptosis)
COC(=O)c1ccc(NC(=O)Nc2ccc(OC)cc2)cc1	GRIN3A LBD mod 10.3
COc1ccc(NC(=O)c2ccc(COCC(F)(F)F)cc2)cc1OC	none
Cc1ccc(S(=O)(=O)Nc2nc(C)c(NC(=O)Nc3ccc(Cl)cc3Cl)s2)cc1	GRIN3A LBD mod 28 (no result: CSC inhib)
C=C(C)CN1C(=O)C(C)SC1=NN=C1SCC(=O)N1C (stereo unspecified)	none (no result: Mdm2 MdmX PPI, CSC inhib, Gli-Sufu block, Beta apoptosis, GRIN3A LBD mod)
C=C(C)COc1ccc(-c2[nH]ncc2Oc2ccccc2OC)c(O)c1	GRIN3A LBD mod 16
CCOC(=O)C1=C(c2ccccc2)O/C(=C(\C(=O)OC)C(F)(F)F)S1	none
COc1ccc(/C=N/NC(=O)CCCOc2ccc(Cl)cc2Cl)cc1[N+](=O)[O-]	GRIN3A LBD mod 12
N#C/C(C(=O)Oc1ccccc1)=C1\C=Cc2ccccc2N1	GRIN3A LBD mod 20
O=[N+]([O-])c1ccc(/C=C/c2ccc3cccc(O)c3n2)cc1	none
COc1cccc(NC(=O)C2(C)CCN2C(=O)CC2CCCC2)c1 (stereo unspecified)	none (no result: Mdm2 MdmX PPI, CSC inhib, Gli-Sufu block, Beta apoptosis, GRIN3A LBD mod)
O=C(Nc1cccc(S(=O)(=O)N2CCCC2)c1)[C@@H]1O[C@H](CO)[C@@H](O)[C@H]1O	none (no result: Mdm2 MdmX PPI, CSC inhib, Gli-Sufu block, Beta apoptosis, GRIN3A LBD mod)
CCOC(=O)c1cnc(-n2nc(C)cc2C)nc1NCCO	none (no result: CSC inhib)
COc1cccc(NC(=O)COC(=O)/C=C/c2ccc(Cl)cc2Cl)c1	none
O=C(O)COc1ccccc1/C=N/NC(=O)/C(=C\c1ccc2c(c1)OCO2)NC(=O)c1ccccc1	GRIN3A LBD mod 191
CCNC(=O)C1(C)CCCN(C(=O)CCc2cccs2)C1 (stereo unspecified)	none (no result: Mdm2 MdmX PPI, CSC inhib, Gli-Sufu block, Beta apoptosis, GRIN3A LBD mod)
O=C(NNc1cccc(Cl)n1)Nc1ccccc1	none (no result: Beta apoptosis)
O=[N+]([O-])c1ccc(O)c2cccnc12	none
CCC(C)NS(=O)(=O)c1ccc(NC(=O)C2CCCO2)cc1 (stereo unspecified)	none
CC(C)(C)C(=O)NCC12C=CC(O1)C1C(=O)N(c3ccccc3)C(=O)C12 (stereo unspecified)	none
CN(CC(=O)NCc1cccnc1)S(=O)(=O)c1ccc(F)cc1	none
Cn1c(SCC(=O)NC2(C#N)CCCCC2)nnc1-c1cccnc1	GRIN3A LBD mod 17 (no result: Beta apoptosis)
Cc1ccc(C)c(SCC(=O)OC/C(O)=C(\C#N)c2nc3ccccc3[nH]2)c1	none (no result: Mdm2 MdmX PPI, CSC inhib, Beta apoptosis)
Cc1cc(C)c2ccc(Cl)cc2n1	none
CC(C)Oc1ccc(Br)cc1C(=O)N/N=C/c1c[nH]c2ccccc12	GRIN3A LBD mod 10.8 (no result: Gli-Sufu block)
Cc1noc(C)c1NC(=O)N1C[C@H](O)COC[C@H]2O[C@@H](CC(=O)NCC3CCCCC3)CC[C@@H]21	none (no result: Mdm2 MdmX PPI, CSC inhib, Gli-Sufu block, Beta apoptosis, GRIN3A LBD mod)
COc1ccc(OC)c(NC(=O)C23CCC(C)(C(=O)C2)C3(C)C)c1 (stereo unspecified)	GRIN3A LBD mod 10.8
CC(C)[C@@H](C(=O)N[C@@H](Cc1ccccc1)C(=O)O)N1C(=O)N2CCc3c([nH]c4ccccc34)[C@@]2(C)C1=O	none (no result: Beta apoptosis)
COCCCNC(=O)c1c[nH]c2ccc(S(=O)(=O)N3CCc4ccccc43)cc2c1=O	none
O=[N+]([O-])c1cccc(C2NCC(c3ccccc3Cl)c3c2[nH]c2ccccc32)c1 (stereo unspecified)	CSC inhib 131
COc1ccc(NC(=O)c2ccc3c(c2)NC(=O)CS3)cc1	none (no result: CSC inhib)
Cc1cc(NC(=O)CCNS(=O)(=O)c2cc(Br)cnc2N)ccc1Br	GRIN3A LBD mod 21
CCn1c(COc2cccc(C)c2C)nnc1SCC(=O)Nc1cc(C)on1	none
O=C(Oc1ccccc1-c1nnco1)c1ccc(Cl)cc1	none
Cn1c(N/N=C/c2c[nH]c3ccccc23)nc2ccccc21	GRIN3A LBD mod 18.8
COc1ccc(NC(=O)COC(=O)C2CCC2)cc1Cl	GRIN3A LBD mod 18
CC(Oc1ccc(F)cc1)C(=O)Nc1cc(S(=O)(=O)N2CCOCC2)ccc1N1CCCCC1 (stereo unspecified)	none (no result: GRIN3A LBD mod)
COc1ccc(/C=C2/SC(=O)N(CCNC(=O)C3COc4ccccc4O3)C2=O)cc1 (stereo unspecified)	none
COc1cc(/C=C/c2ccc3c(Br)cc(Br)c(O)c3n2)ccc1O	CSC inhib 115, GRIN3A LBD mod 16 (no result: Mdm2 MdmX PPI)
CCOc1ccc(CNc2ccc(N3CCCC3)cc2)cc1	Beta apoptosis 108.8
O=C1N=c2ccccc2=C1c1sc(=S)n(Cc2ccccc2Cl)c1O	GRIN3A LBD mod 19.4 (no result: Beta apoptosis)

Screens (PubChem BioAssay)
